NPC1 promoter act = activators of NPC1 promoter. hit rate 2.4% among 320,000. Huh7 NPC1 promoter luciferase reporter, 24 h. AID 485313. Potency, µM (highest dose often 9.22 µM), usual class: activators; also: nearly all actives have a fitted effect of over 60% in size
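Readout is luciferase luminescence, reflecting NPC1 promoter activation in stably transfected Huh7 cells after 24 h compound exposure at 37 °C in reduced-serum medium with 10% FBS.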
SMN2 splice enh = enhancers of SMN2 splice variant expression. HEK293 SMN2-luciferase splicing reporter, luminescence, 30-36 h. Potency, µM (top dose mostly 46.1 µM), most hits filed as activators. hit rate 2.8% among 210,000. AID 1458; also: nearly all actives have a fitted effect of over 55% in size
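qHTS luciferase splicing reporter: luminescence rises when SMN2 exon 7 is included in transfected HEK293 cells. Compound exposure lasted 30-36 h at 37C, with 4.5 mM final sodium butyrate as control, followed by a ONE-Glo read.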
ELG1 genotoxic = genotoxicity induction in ELG1-luciferase HEK293T cells. hit rate 1.3% among 330,000. AID 504466. HEK293T ELG1-luciferase reporter, luminescence, 16 h. Potency, µM (doses to about 46 µM), usual class: activators; also: nearly all actives have a fitted effect of over 60% in size
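ELG1-luciferase HEK293T cells, 2,000/well; compound pinned in; 16 hr, 37 °C, 5% CO2; ONE-Glo, 30 min RT; luminescence on CCD imager.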
Rab9 prom act = activates the Rab9 promoter; AID 485297; Huh7 Rab9 promoter-luciferase reporter, luminescence, 24 h; hit rate 2.8% among 320,000; Potency, µM (top dose mostly 9.22 µM), hits mostly activators; also: nearly all actives have a fitted effect of over 60% in size
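Huh7 cells stably carrying a Rab9 promoter-luciferase reporter, 1500 cells per well in OP-MEM I with 10% FBS, treated with compound 24 hours at 37C. Luciferase activity read by luminescence after 10 minutes with Amplite reagent.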
FLuc counter = inhibits or activates purified firefly luciferase, miR-21 counter-screen; P08659; purified FLuc, Km substrates, luminescence inhibition; Potency, µM (titrated, usually from 57.5 µM), usual class: inhibitors; hit rate 6.9% among 360,000; AID 588342; also: nearly all actives have a fitted effect of over 55% in size
Target sequence (P08659 whole entry, looked up): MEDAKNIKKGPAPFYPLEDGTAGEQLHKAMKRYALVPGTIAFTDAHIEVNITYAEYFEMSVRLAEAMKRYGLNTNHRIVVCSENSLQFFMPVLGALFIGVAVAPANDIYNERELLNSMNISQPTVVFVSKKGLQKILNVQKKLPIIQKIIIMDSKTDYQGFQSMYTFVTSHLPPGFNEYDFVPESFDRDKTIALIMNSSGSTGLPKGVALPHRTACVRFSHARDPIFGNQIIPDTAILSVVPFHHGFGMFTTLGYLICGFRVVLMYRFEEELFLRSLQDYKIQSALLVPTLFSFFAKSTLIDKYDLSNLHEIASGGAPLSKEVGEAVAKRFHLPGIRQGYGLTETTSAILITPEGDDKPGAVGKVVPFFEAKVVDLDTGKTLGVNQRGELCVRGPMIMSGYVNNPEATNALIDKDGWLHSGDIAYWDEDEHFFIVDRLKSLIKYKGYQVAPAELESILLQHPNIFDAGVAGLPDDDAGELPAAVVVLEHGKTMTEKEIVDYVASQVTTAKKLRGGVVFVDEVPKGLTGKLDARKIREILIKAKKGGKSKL
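Biochemical qHTS of compounds, final roughly 60 µM downward over six points, against 10 nM purified firefly luciferase using Km concentrations of substrates (10 uM D-luciferin, 10 uM ATP) in Tris acetate pH 7.5 buffer; luminescence output.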
KinaseGlo FLuc = blocks Kinase-Glo luciferase, a counter-screen artifact; Q27757; Kinase-Glo luciferase, ATP luminescence, 8 min; AID 1379; Potency, µM (series often up to 38.3 µM), usual class: inhibitors; hit rate 0.28% among 200,000; also: nearly all actives have a fitted effect of over 60% in size
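Compounds were added to a substrate mix at pH 7.2 (50 mM imidazole, 10 uM ATP, within the enzyme's linear range), followed by Kinase-Glo detection reagent; luminescence was measured after 8 minutes at ambient temperature.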
Numbers stand for hits; . = inactive; ? = inconclusive; / = not tested or not shown; [ ] = remark or other dose. Hits are enriched below; roughly 7.3% of the tested compounds scored in any of these assays. Calls follow the shape of the dose curve; as a rule, active = well fitted curve in the direction sought with a large enough effect; inconclusive = small, poorly fitted or top-dose-only effect, or another doubt; inactive = no such curve, though single readings can be large; an effect the other way counts as inactive or inconclusive.

SMILES | NPC1 promoter act | SMN2 splice enh | ELG1 genotoxic | Rab9 prom act | FLuc counter | KinaseGlo FLuc
O=C(Oc1ccc2ccc(=O)oc2c1)c1ccc([N+](=O)[O-])cc1 | . | / | . | . | . | /
CC1CCC2(CC1)NC(=O)N(CC(=O)Nc1cc(S(=O)(=O)N3CCCC3)ccc1Cl)C2=O (stereo unspecified) | / | / | . | / | / | /
Cc1cccc(C2CC(c3ccc(F)cc3)Nc3nc(N)nn32)c1 (stereo unspecified) | . | . | . | . | . | .
O=S(=O)(Nc1ccc(-c2ccc(N3CCCC3)nn2)cc1)c1ccc(Cl)cc1 | / | / | / | / | . | /
Cc1ccc(/C=C/C(=O)c2ccc(N3CCOCC3)cc2)s1 | ? | 22µM | . | ? | 0.34µM | ?
CN(CCC#N)C(=O)c1cc2c(s1)-c1ccccc1SC2 | 2.24µM | / | ? | 2.51µM | 10.7µM | /
C/C(=N\NC(=O)c1nn(C)c(C)c1Br)c1cccc(NC(=O)c2ccoc2C)c1 | . | . | . | ? | 2.4µM | .
CN(C)c1ccc(N=Cc2nc(-c3ccccc3)oc2OC(=O)c2cccc(Br)c2)cc1 | ? | 15.8µM | ? | . | ? | .
O=C(c1ccco1)N1c2ccccc2Sc2ccccc21 | . | . | . | . | . | .
Cc1cn(-c2ccc(Br)cc2)[nH]c1=O | . | . | 18µM | . | ? | .
Cc1cc(NS(=O)(=O)c2ccc(NC(=S)NC(=O)/C=C/c3ccccc3)cc2)no1 | . | / | . | . | . | /
Cc1cc(C)cc(-c2nc(-c3ccncc3)no2)c1 | ? | . | 20.6µM | ? | 10.7µM | .
COc1ccccc1C(=O)NNC(=O)C(=O)NC(C)(C)C | . | . | . | . | . | .
Cc1ccc(C(=O)OCC(=O)c2ccc(Cl)s2)s1 | . | / | ? | . | 2.69µM | .
COC(=O)c1cccc(NC(=O)Cn2cnc3ccccc3c2=O)c1 | . | . | . | . | . | .
O=C1Cc2ccccc2C(=O)N1OCc1ccc(Cl)cc1Cl | . | . | . | . | 23.9µM | .
Cc1cc(OCC(=O)O/N=C(\N)Cc2cccs2)ccc1Br | . | . | . | . | ? | .
CC(C)C(=O)OCC(=O)NCc1ccccc1Cl | ? | . | . | . | 17µM | .
Cc1ccc(Nc2nnc(SCC(=O)c3c(N)n(C4CC4)c(=O)[nH]c3=O)s2)cc1C | . | / | . | . | 0.76µM | /
C=CCOc1ccc(/C=C/C(C)=N\O)cc1 | 2.82µM | / | ? | 2.82µM | 6.75µM | /
C[C@H](CO)N1C[C@H](C)[C@@H](CN(C)C)Oc2c(NC(=O)CCC(F)(F)F)cccc2C1=O | / | / | . | / | / | /
Fc1ccccc1Nc1ncnc2c1nc1n2CCCCC1 | / | / | / | / | 12µM | /
C=CCn1cccc(C(=O)Nc2cc(OC)cc(OC)c2)c1=O | . | . | . | . | ? | .
O=C1NC(c2ccc(Cl)cc2)Oc2ccccc21 (stereo unspecified) | . | / | . | . | . | /
O=C(COC(=O)c1c(F)cccc1F)Nc1ccccc1OC(F)F | . | / | . | . | . | /
SMILES | NPC1 promoter act | SMN2 splice enh | ELG1 genotoxic | Rab9 prom act | FLuc counter | KinaseGlo FLuc
Cc1ccccc1NC(=O)c1ccc2c(c1)C(=O)N(CC(C)C)C2=O | . | / | . | . | . | /
CCOC(=O)Cc1c(C)nc2c(-c3ccc(Cl)cc3)cnn2c1C | . | . | . | . | 27µM | .
COc1ccc2cc3cc(C(=O)N4CCCC(C)C4)oc3nc2c1 (stereo unspecified) | 2.5µM | / | ? | 2µM | 5.4µM | /
Cc1ccc(/C=C/C(=O)N2CCC(c3nc4ccccc4o3)CC2)cc1 | / | / | / | / | 11µM | /
CCOc1ccccc1C(=O)NC(CO)C(=O)O (stereo unspecified) | . | . | . | . | . | .
Cn1ccsc1=NC(=O)c1ccc(OC(F)(F)F)cc1 | ? | / | ? | 4.5µM | 9.5µM | /
Cc1ccc(-n2nc3cc(C)c(N)cc3n2)cc1 | 4µM | 1.4µM | ? | 1.1µM | 0.27µM | .
C=CCn1c(C)csc1=Nc1ccc(C(C)=O)cc1 | ? | . | ? | ? | 19µM | .
COc1cc(OC)cc(C(=O)Nn2c(C)nc3ccccc3c2=O)c1 | . | . | . | . | . | .
CC(C)(C)C(=O)Nc1ccccc1C(=O)OCC(=O)c1ccc2c(c1)OCCO2 | . | . | . | . | 6.7µM | .
NS(=O)(=O)c1cc(C(=O)Nc2ccc3c(c2)CCC3)ccc1Cl | 3.5µM | / | 10µM | 4µM | 17µM | /
COc1ccccc1/C=C1\SC(=S)N(CCC(=O)NCCCn2ccnc2)C1=O | . | / | . | . | ? | /
Cc1ccc2c(CN(C)Cc3cccc(F)c3)cc(=O)oc2c1 | ? | / | ? | .[1.84 µM] | 10.7µM | /
Cc1cccc(C(=O)Oc2ccc(/C=N/NC(=O)c3ccc(O)cc3)cc2)c1 | . | / | . | . | ? | /
CCC(=O)c1ccc(N2CCCCCC2)c(F)c1 | . | . | ? | . | 21µM | .
Cc1cc(-c2ccccc2)n2nc(-c3ccc(Cl)cc3)cc2n1 | / | / | / | / | . | /
Cn1nc(C(=O)OCC(=O)c2ccc[nH]2)c2ccccc2c1=O | . | . | . | . | . | .
c1ccc(-c2nc(-c3ccccn3)nc(-c3ccccn3)n2)nc1 | . | / | . | . | . | /
COc1ccc(-c2cc(C(=O)NCc3cccnc3)no2)cc1 | ? | . | . | ? | 12µM | .
O=C(Nc1ccc(Cl)cc1)c1nc[nH]c1C(=O)NCCCNC(=O)c1[nH]cnc1C(=O)Nc1ccc(Cl)cc1 | / | / | . | / | / | /
COc1ccccc1CC(=O)N(Cc1ccccc1)c1ccc(C)cc1 | . | / | . | . | ? | /
COc1ccc(/C(N)=N/OC(=O)c2cccs2)cc1 | 1.4µM | / | 8.2µM | 1.3µM | 1.9µM | /
COc1ccc(NC(=O)Cn2c(SCc3ccc(C)cc3)nc3cccnc32)c(OC)c1 | / | / | / | / | 1.9µM | /
Cc1cccc(C)c1-n1ncc(C(=O)NCc2ccc3c(c2)OCO3)c1C1CCN(C(=O)OC(C)(C)C)CC1 | / | / | / | / | . | /
Cc1nn(C)cc1C(=O)NNC(=S)Nc1ccccc1 | . | ? | . | ? | . | .
Cc1ccc(SCC(=O)N2CCOCC2)cc1 | . | 11µM | ? | ? | ? | .
Cc1ccc(C(=O)CSc2cnc3ccccc3n2)cc1C | . | . | 9.2µM | . | 7.57µM | .
CCOc1ccc(-n2c(C)nc3c(cnn3-c3ccc(Cl)cc3)c2=O)cc1 | . | . | . | . | . | .
CC1(C)OC(=O)C(=CNc2ccccc2)C(=O)O1 | . | . | . | . | ? | .
Cc1c(-c2ccccn2)c(=O)[nH]n1-c1ccc(F)cc1 | 3.55µM | 5.62µM | ? | 0.501µM | 3.01µM | .

Assay outcomes as filed in PubChem BioAssay.
